Source: PubChem BioAssay
Only some compounds are listed: those with a hit (about 1.8% of all), similar ones and a draw of the others.
Jurkat NFkB inh: inhibitors of the PMA/ionomycin-induced NF-kB reporter in Jurkat cells. PMA/ionomycin-induced NF-kB luciferase reporter, luminescence. inhibition, % at 4 µM. hit rate 0.53% among 330,000. AID 435003; in the data active means inhibition above about 50%
Gli-Sufu antag: blocks Gli-Sufu signaling in a luciferase reporter. hit rate 0.74% among 340,000. inhibition, % at 5 µM. Sufu-KO-LIGHT fibroblasts, Gli luciferase reporter luminescence;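 active means inhibition above about 55%, limit read from the data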;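 further: 0% = DMSO-treated cells and 100% = wells with medium but no cells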
Beta apoptosis: blocks beta cell apoptosis; AID 435005; INS-1E cytokine-induced death, ATP luminescence, 48 h; percent of positive-control rescue, neutral wells zero; hit rate 0.8% among 300,000; protection from apoptosis, % (no concentration beside the values);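 active means Every replicate reaches about 75%, or at least half do and their mean reaches it too, limit read from the data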;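 further: 0% = cytokine-treated negative control wells and 100% = positive control rescue; higher means more ATP so stronger rescue from cytokine killing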
697 NFkB inh: inhibitors of the PMA/ionomycin-induced NF-kB reporter in 697 B cells; hit rate 0.33% among 330,000; inhibition, % at 4 µM; AID 435022; 697 B-cell NF-kB luciferase reporter, 16 h; in the data active means inhibition above about 35%
Gli antag conf: confirmation of Gli-SUFU pathway antagonists; hit rate 40% among 2,500; Sufu-KO-LIGHT cells, Gli luciferase reporter, luminescence; AID 602428; shares compounds with Gli-Sufu antag; inhibition, % at 5 µM;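 active means mean inhibition at 5 µM reaching about 45%, limit read from the data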;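 further: plate controls were DMSO-treated cells for no effect and wells lacking cells for full effect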
Gli cytotox: counter-screen for Gli-SUFU antagonists: cytotoxicity; cytotoxicity, % at 5 µM; shares compounds with Gli-Sufu antag; hit rate 32% among 2,500; Sufu-KO-LIGHT cells cytotoxicity, ATP luminescence;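 active means mean cytotoxicity at 5 µM above about 25%, limit read from the data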;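 further: cells exposed to compound overnight for roughly 16 to 18 hours; plate controls were DMSO wells with cells for no effect and medium without cells for full effect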
Wnt3a counter: inhibits Wnt3a reporter, counter-screen for Gli-SUFU antagonists; Wnt-LIGHT cells, Wnt3a-driven luciferase reporter, luminescence; inhibition, % at 6.25 µM; shares compounds with Gli-Sufu antag; hit rate 20% among 2,500;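 active means mean inhibition above about 25%, limit read from the data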
Active calls of the source: *; . = no result shown.

SMILES | Jurkat NFkB inh | Gli-Sufu antag | Beta apoptosis | 697 NFkB inh | Gli antag conf | Gli cytotox | Wnt3a counter
O=C(NCCOc1ccccc1F)C1CC(=O)N(c2ccc3c(c2)OCCO3)C1 (stereo not drawn) | 3 | 4 | -4 | 0 | . | . | .
CC1CN(S(=O)(=O)c2cccc(C(=O)NCC3COc4ccccc4O3)c2)CC(C)O1 (stereo not drawn) | -1 | 4 | 2 | -3 | . | . | .
CCOc1ccc2c(c1)C(C)=CC(C)(C)N2S(=O)(=O)c1ccc(C)cc1 | 33 | 67* | . | -53 | 64* | 62* | 25
O=C1c2cccnc2C(=O)N1Cc1ccc(S(=O)(=O)N2CCN(c3ccc(Cl)cc3)CC2)cc1 | 5 | 1 | 2 | -25 | . | . | .
COc1ccccc1/C=C/C(=O)NCc1cccnc1 | -14 | -5 | 2 | 1 | . | . | .
Cn1c(=O)[nH]c(=O)c2c1ncn2CCN1CCOCC1 | 12 | 92* | -4 | -5 | 14 | 13 | 9
C/C(CC(=O)NCc1ccc(Cl)cc1)=N\NC(=O)c1ccccc1F | -3 | -13 | -2 | 10 | . | . | .
COc1ccc(CC(=O)Nc2ccncc2Cl)cc1 | 24 | 66* | 102* | -18 | 54* | 26* | 31*
COCCN(Cc1cc2cc3c(cc2nc1Cl)OCO3)C(=O)Nc1ccc(OC)cc1 | 6 | 55 | 17 | -36 | 29 | -1 | -20
C=CCn1c(C)cc(C2=NNC(=NC(C)(C)C)SC2)c1C | -19 | 72* | 25 | -165 | 75* | 50* | 98*
COc1cc(C(=O)NCC(=O)Nc2c(C)cccc2C)ccc1OCc1ccccc1 | -34 | 2 | 1 | -1 | . | . | .
O=C(Nc1nc2c(s1)C(=O)CCC2)c1ccccc1 | -66 | 70* | 11 | -112 | -66 | 29* | 2
COC(=O)[C@@]12CCCCN1[C@H](c1ccc(-c3ccccc3)cc1)[C@@H]1C(=O)N(C)C(=O)[C@@H]12 | 7 | 83* | -4 | -3 | 26 | 1 | 25*
C(=C\c1ccccc1)/CSc1nnc(-c2ccncc2)n1Cc1ccco1 | 2 | 1 | -8 | 5 | . | . | .
CN1/C(=C\C(=O)COC(=O)CN2C(=O)C3CC=CCC3C2=O)C(C)(C)c2ccccc21 (stereo not drawn) | -1 | 9 | 2 | -9 | . | . | .
Cc1cc(C)c(C)c(S(=O)(=O)N2CCN(c3ncnc4ccccc34)CC2)c1C | 20 | 53 | 104* | -31 | 71* | 20 | 12
CCC(=O)NC1CCN(C(=S)NC)CC1 | 1 | 57* | 4 | 15 | 6 | 5 | -22
CCOC(=O)c1cn(CC)c2cc(N3CCN(C)CC3)c(F)cc2c1=O | -4 | 3 | -12 | 2 | . | . | .
COCCN(Cc1cc2cc3c(cc2nc1Cl)OCO3)C(=O)Nc1ccc(F)cc1 | 15 | 33 | 63 | -36 | . | . | .
Cc1ccc(CNC(=O)CCS(=O)(=O)Cc2ccc(C)cc2)cc1 | 1 | 51 | -3 | -28 | 24 | 1 | 10
O=C(Nc1cccnc1)c1c(F)cccc1F | 5 | 5 | -1 | 34 | . | . | .
Cc1ccc(-c2nc(SCC(=O)N(C)C3CCS(=O)(=O)C3)[nH]c2-c2ccc(C)cc2)cc1 (stereo not drawn) | -9 | 1 | -8 | -15 | . | . | .
Cc1cnccc1CN(C)Cc1nc(Cc2ccccc2Cl)no1 | 2 | 55* | 34 | -6 | 31 | 10 | -2
COc1ccc(N2CCN(C(=O)NCc3ccc(OC)c(Cl)c3)CC2)cc1 | 6 | 56* | 3 | 7 | 25 | 9 | -8
Cc1ccc(NC(=O)CC(NCC2CCCO2)C(=O)O)cc1C (stereo not drawn) | 2 | 57* | -1 | -4 | 21 | -2 | 14
SMILES | Jurkat NFkB inh | Gli-Sufu antag | Beta apoptosis | 697 NFkB inh | Gli antag conf | Gli cytotox | Wnt3a counter
COc1ccccc1/C=C1\SC(=S)N(CCC(=O)NCCCn2ccnc2)C1=O | -7 | -6 | . | 27 | . | . | .
CCN(C(=O)COC(=O)/C=C/c1cnc2ccccc2n1)C1CCS(=O)(=O)C1 (stereo not drawn) | 0 | 56* | -8 | 19 | 18 | -3 | -14
Cc1ccc(S(=O)(=O)N2CCN(c3ncnc4sccc34)CC2)cc1 | 30 | 63* | 89* | -43 | 58* | 34* | 22
C=CCn1nc([N+](=O)[O-])nc1Sc1cccc2cccnc12 | 10 | 68* | 95* | -17 | 48* | 15 | -93
CCN(CC)S(=O)(=O)c1ccc(N/N=C/c2cc(OC)c(OC)cc2OC)nc1 | 3 | 6 | -2 | -2 | . | . | .
CCCCOC(=O)c1ccc(NC(=O)Nc2ccc(OC)c(OC)c2)cc1 | -19 | 8 | 3 | 1 | . | . | .
CN1/C(=C/C(=S)NC(=O)C2(C)CC2(Cl)Cl)C(C)(C)c2ccccc21 (stereo not drawn) | 4 | 60* | 49 | -29 | 24 | 26* | 1
Cc1cccnc1CN1CCN(C(=O)CCc2nnc(CCc3ccccc3)o2)CC1 | -20 | 25 | 1 | -30 | . | . | .
COc1cccc(NC(=O)CCS(=O)(=O)c2ccc3c(c2)oc(=O)n3C)c1 | 20 | 51 | -2 | -8 | 18 | 26* | -25
COc1ccc(C(CC(=O)O)NC(=O)COc2ccccc2)cc1 (stereo not drawn) | 6 | 53 | 0 | 3 | 23 | 4 | 5
CCn1cc(CN(C)S(=O)(=O)c2cccc([N+](=O)[O-])c2)cn1 | 8 | -21 | 3 | 25 | . | . | .
CCNC1=C(Cl)C(=O)c2ccccc2C1=O | 13 | -9 | 55 | -8 | . | . | .
COCCNC(=O)c1ccc2c3n(nc2c1)-c1ccccc1CO3 | -87 | -67 | 17 | -133 | . | . | .
COc1ccc(OCC(=O)Nc2ccccc2N2CCN(C)CC2)cc1 | -6 | 1 | -3 | -3 | . | . | .
COCc1nnc(NC(=O)c2ccc(Cl)cc2[N+](=O)[O-])s1 | -5 | -2 | -3 | 5 | . | . | .
CC12c3ccccc3C(c3ccccc31)C1C(=O)N(c3ccncc3)C(=O)C12 (stereo not drawn) | -4 | -6 | 5 | 7 | . | . | .
Cc1cccc(N2CN(Cc3cccnc3)CNC2=S)c1C | 6 | 55* | -4 | -9 | 29 | -4 | -6
Cc1ccc(-c2csc(NC(=O)c3c(C)noc3C)n2)cc1C | -14 | -1 | 6 | -15 | . | . | .
N#Cc1cccnc1N1CCN(C(=O)c2ccc3c(c2)S(=O)(=O)c2ccccc2C3=O)CC1 | 14 | 50 | -1 | 10 | 26 | 2 | -10
Cc1nc(N2CCN(C(=O)c3cnccn3)CC2)c2c3c(sc2n1)CC(C(C)(C)C)CC3 (stereo not drawn) | 8 | 51 | 2 | -11 | 22 | 5 | 2
CN(C)C(/C=C/Nc1cccc(Br)c1)=C(C#N)C#N | -15 | 3 | -8 | 7 | . | . | .
